Where “and” joins values, the source holds several entries; their conditions need not be identical. Equal values may be shown once. Results filed as inconclusive are left out. Calls of active or inactive are those of the source. Unless noted, the call rests on the fitted dose curve; in most records, active means well fitted curve in the direction sought with a large enough effect in the repeat runs; inconclusive means weak or mixed curves; inactive means no such curve, though single readings can be large; an effect the other way counts as inactive or inconclusive.

Assay [1] is described as follows: qHTS assay for small molecule agonists of the p53 signaling pathway - cell viability (AID 651633; calls by dose curve;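 further: p53RE-bla HCT reporter cells with a stable beta-lactamase p53 reporter; series mostly up to about 83 µM; nearly all actives have a fitted effect of over 30% in size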). Summed up:
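p53RE-bla cells were treated with compound for 16 hours at 37 C. Cytotoxicity was then measured as CellTiter-Glo luminescence after 30 min at room temperature.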
(In general: In qHTS, concentration-response curves come from the screen itself.)

Assay [2] is described as follows: qHTS assay for small molecules that induce genotoxicity in human embryonic kidney cells expressing luciferase-tagged ATAD5 - cell viability (AID 651634; calls by dose curve; further: nearly all actives have a fitted effect of over 25% in size). Summed up:
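After 15.5 hr incubation with compound at 37C, 5% CO2, HEK293T ATAD5-luciferase cells received CellTiter-Fluor reagent; fluorescence intensity was quantified following 30 min at 37C.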

Assay [3] can be described thus: qHTS assay for small molecule disruptors of the mitochondrial membrane potential - cell viability (AID 720634; calls by dose curve;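 further: human HepG2 liver cancer cells; series mostly up to about 83 µM; nearly all actives have a fitted effect of over 20% in size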). Summed up:
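ATP-based luminescent viability readout (CellTiter-Glo, 30 min, room temperature) in HepG2 cells multiplexed with the m-MPI membrane potential dye; compound exposure lasted 1 hr at 37 C.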

The nature of assay [4]: qHTS assay for small molecule disruptors of the mitochondrial membrane potential (AID 720635). Further: potency means the concentration at half of the fitted maximal effect. Summed up: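 HepG2 cells exposed to compound 1 hr at 37C, then Mito-MPS dye 30 min. Ratio read of aggregate (540/590 nm) versus monomer (490/535 nm) fluorescence.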
Assay [5] in a line: qHTS assay to test for compound auto fluorescence at 590 nm (red) in HepG2 cells (AID 720674). Summed up:
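HepG2 cells, 2,000 per well in MEM with 10% FBS, attached overnight at 37 C, then got 23 nL compound or DMSO. After 1 hr at 37 C, 5% CO2, red fluorescence was read at 540/590 nm against Rose Bengal sodium as reference.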

Assay [6] is described as follows: qHTS assay to test for compound auto fluorescence at 535 nm (green) in HepG2 cells (AID 720675).
Assay [7] in a line: qHTS assay to test for compound auto fluorescence at 460 nm (blue) in HEK293 cells (AID 720678). Summed up: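 Cells were seeded and left to adhere for 4-5 hr at 37C. Compounds were then pin-transferred. After an overnight incubation at 37C under 5% CO2, intrinsic fluorescence at 405/460 nm was measured and referenced to triamterene.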
A short description of assay [8]: qHTS assay to test for compound auto fluorescence at 590 nm (red) in HEK293 cells (AID 720679). The method, boiled down:
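Each well held 2,000 HEK293 cells in medium containing 10% dialyzed FBS. Following 4-5 hr attachment at 37C, 23 nL test compound or DMSO was added; plates sat overnight, and red fluorescence (540/590nm) was recorded.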

The nature of assay [9]: qHTS assay to test for compound auto fluorescence at 535 nm (green) in HEK293 cells (AID 720680).
Assay [10] can be described thus: qHTS assay to test for compound auto fluorescence at 460 nm (blue) in HEK293 cell free culture (AID 720681). The method, boiled down: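 Compounds were added to cell-free DMEM with 10% FBS and fluorescence read directly. The blue channel used 405 nm excitation and 460 nm emission, with triamterene as the reference fluorophore.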
Assay [11] is described as follows: qHTS assay to test for compound auto fluorescence at 535 nm (green) in HEK293 cell free culture (AID 720682). The method, boiled down:
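DMEM + 10% FBS, cell-free; cpd or DMSO pinned in; Ex485/Em535 read; output as fluorescein-equivalent signal.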

The nature of assay [12]: qHTS assay to test for compound auto fluorescence at 590 nm (red) in HepG2 cell free culture (AID 720684). The method, boiled down:
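Auto fluorescence equivalency versus Rose Bengal sodium, red channel Ex/Em 540/590 nm; compounds in cell-free MEM/10% FBS; DMSO vehicle control.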

Assay [13] in a line: qHTS assay to test for compound auto fluorescence at 460 nm (blue) in HepG2 cell free culture (AID 720685). Summed up:
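Cell-free plates of MEM plus 10% FBS received 23 nL compound or DMSO vehicle; blue-channel (405/460 nm) intensity scored against triamterene as reference fluorophore.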

A short description of assay [14]: qHTS assay to test for compound auto fluorescence at 535 nm (green) in HepG2 cell free culture (AID 720686).
The nature of assay [15]: qHTS assay to test for compound auto fluorescence at 460 nm (blue) in HepG2 cells (AID 720687). The method, boiled down: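 HepG2 cells in MEM with 10% FBS, attached overnight at 37 C, were exposed to compound or DMSO for 1 hr at 37 C, 5% CO2. Blue fluorescence was read at 405/460 nm, with triamterene as reference fluorophore.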
In assay [16] the target is Glucocorticoid receptor (Homo sapiens) (UniProt P04150). Kind of assay: qHTS assay to identify small molecule agonists of the glucocorticoid receptor (GR) signaling pathway (AID 720691; active means well fitted activation curve with a large enough effect in the signal ratio in the repeat runs, not every such curve was filed as active; the % refers to the signal ratio). The method, boiled down: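 Cells: GR-bla HeLa, endogenous GR with stably integrated GRE-beta-lactamase reporter. Treatment 18 h, 37 C, compounds delivered in DMSO. Detection via LiveBLAzer B/G FRET substrate, 2 h RT, fluorescence intensity.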

A short description of assay [17]: qHTS assay for small molecules that induce genotoxicity in human embryonic kidney cells expressing luciferase-tagged ATAD5 (AID 651632). Further: nearly all actives have a fitted effect of over 15% in size. Summed up:
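Quantitative HTS in HEK293T expressing luciferase-tagged ATAD5, whose levels rise upon DNA damage. Exposure ran 16 hr at 37C and 5% CO2, with luminescence read 30 min after Amplite addition at room temperature.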

The nature of assay [18]: qHTS assay to test for compound auto fluorescence at 590 nm (red) in HEK293 cell free culture (AID 720683). Summed up:
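Cell-free wells of DMEM with 10% FBS received compound, and intrinsic fluorescence was read at excitation/emission 540/590 nm. Values expressed as equivalence to Rose Bengal sodium.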

Assay [19] concerns the target Glucocorticoid receptor (Homo sapiens) (UniProt P04150). Nature of the assay: qHTS assay to identify small molecule antagonists of the glucocorticoid receptor (GR) signaling pathway (AID 720692; active means well fitted inhibition curve with a large enough effect in the signal ratio in the repeat runs, not every such curve was filed as active; the % refers to the signal ratio). The method, boiled down: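 Quantitative HTS in antagonist format: HeLa cells expressing endogenous GR and a stably integrated GRE-bla reporter, stimulated with 5 nM dexamethasone (final) alongside test compounds for 18 h.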

Sequence of Glucocorticoid receptor (Homo sapiens) (P04150 whole entry, looked up): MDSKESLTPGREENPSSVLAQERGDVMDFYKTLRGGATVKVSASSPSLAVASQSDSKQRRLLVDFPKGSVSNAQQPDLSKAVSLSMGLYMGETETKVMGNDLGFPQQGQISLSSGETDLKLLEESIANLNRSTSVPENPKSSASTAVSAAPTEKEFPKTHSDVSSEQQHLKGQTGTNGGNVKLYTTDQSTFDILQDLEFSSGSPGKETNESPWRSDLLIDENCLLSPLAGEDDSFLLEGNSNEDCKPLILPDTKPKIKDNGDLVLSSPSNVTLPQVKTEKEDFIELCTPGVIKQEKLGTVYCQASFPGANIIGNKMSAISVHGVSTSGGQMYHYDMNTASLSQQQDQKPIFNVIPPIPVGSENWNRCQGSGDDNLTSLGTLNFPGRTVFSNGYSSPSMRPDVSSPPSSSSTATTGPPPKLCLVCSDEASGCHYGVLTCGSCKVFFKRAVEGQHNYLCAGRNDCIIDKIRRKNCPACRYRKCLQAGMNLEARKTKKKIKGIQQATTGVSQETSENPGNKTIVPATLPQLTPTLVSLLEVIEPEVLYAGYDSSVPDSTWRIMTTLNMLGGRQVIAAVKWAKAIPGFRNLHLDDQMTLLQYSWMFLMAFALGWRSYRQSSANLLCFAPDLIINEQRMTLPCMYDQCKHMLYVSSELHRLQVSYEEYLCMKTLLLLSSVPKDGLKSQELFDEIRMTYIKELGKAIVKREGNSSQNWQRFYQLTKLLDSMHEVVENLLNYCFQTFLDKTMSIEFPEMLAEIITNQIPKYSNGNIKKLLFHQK

As to `C=CC(=O)OCCO`, the Potency entry in [1], in assay [2], in assay [3], in [4] and in [16] was “inactive” throughout. Also, the compound was classed as inactive in assay [5], in [6], in assay [7], in assay [8], in [9] and in [10]. In addition, the compound was called inactive in assay [11], in assay [12], in assay [13], in assay [14] and in assay [15].
Regarding `CC1(C)C(C=C(Cl)Cl)C1C(=O)OC(C#N)c1cccc(Oc2ccccc2)c1` (stereo unspecified), the Potency entry in [17], in assay [1], in assay [2] and in assay [16] was “inactive” in each case. Besides, the compound was called inactive in assay [5], in assay [6], in assay [7], in assay [8], in assay [9] and in assay [10]. The compound was classed as inactive in assay [11], in [12], in [13] and in assay [15].
Take `C[C@]12CCC(=O)C[C@@H]1CC[C@@H]1[C@@H]2CC[C@]2(C)[C@@H](O)CC[C@@H]12`: the Potency result in assay [1] and in assay [2] was “inactive” in each case. For the same compound, the compound was classed as inactive in assay [5], in [6], in assay [7], in assay [8], in assay [9] and in assay [10]. For the same compound, the outcome in assay [11], in assay [18], in assay [12], in [13], in assay [14] and in [15] was inactive.
With `CCCCC(CC)COC(=O)Cl` (stereo unspecified), the Potency result in assay [17], in assay [1], in [2], in assay [16] and in [19] was “inactive” each time. The call in assay [5], in [6], in [7], in assay [8], in [9] and in assay [10] was inactive. The outcome in [11], in assay [18], in [12], in [13], in [14] and in [15] was inactive.
As to `Cc1c(COC(=O)[C@@H]2[C@H](/C=C(\Cl)C(F)(F)F)C2(C)C)cccc1-c1ccccc1`, the Potency result in assay [2] and in [3] was “inactive” each time. Also, the Potency in [4] is 26.7 µM (active) and 34.3 µM (active). In addition, the result in assay [7], in assay [8], in [9], in assay [10], in assay [11] and in assay [18] was inactive. Also, the result in assay [12], in assay [13], in assay [14] and in assay [15] was inactive.
As to `S=C1NCCN1`, the Potency entry in assay [1] and in [2] was “inactive” throughout. In addition, the compound was classed as inactive in assay [7], in [8], in [9], in assay [10], in [11] and in assay [18]. In addition, the outcome in assay [12], in assay [13], in assay [14] and in assay [15] was inactive.
Regarding `O=Cc1ccco1`, the Potency entry in [1], in assay [2], in assay [3] and in assay [4] was “inactive” each time. For the same compound, the compound was called inactive in assay [7], in assay [8], in assay [9], in assay [10], in assay [11] and in assay [18]. Besides, the compound was called inactive in assay [12], in assay [13], in assay [14] and in [15].
As to `CCC(C)(c1ccc(O)cc1)c1ccc(O)cc1`, the Potency result in assay [1], in assay [2] and in assay [3] was “inactive” each time. The Potency in [4] was 7.69 µM (active) and 9.69 µM (active). Also, the call in [5], in assay [6], in assay [7], in [8], in [9] and in assay [10] was inactive. Moreover, the outcome in assay [11], in assay [18], in assay [12], in assay [13] and in assay [15] was inactive.
With `CC(C)NC(C)C`, the Potency entry in assay [1], in assay [2], in [3], in assay [4], in assay [16] and in assay [19] was “inactive” in each case. Further, the result in assay [5], in assay [7], in assay [8], in [9], in assay [10] and in assay [11] was inactive. In addition, the compound was classed as inactive in assay [12], in assay [13], in assay [14] and in assay [15].

Source of the values: PubChem BioAssay (Tox21).
